The results in this text go back to PubChem BioAssay (NCI).

Test systems include NCI-H23 lung; NCI-H226 lung; NCI-H322M lung; HOP-62 NSCLC; NCI-H460 lung; HOP-92 NSCLC; NCI-H522 lung; A549/ATCC NSCLC; 786-0 renal; COLO 205 colon; DU-145 prostate; K-562 leukemia; MALME-3M melanoma; MDA-MB-231 breast; RXF 393 renal; SF-268 CNS; SF-295 CNS; SF-539 CNS; UACC-257 melanoma; M14 melanoma.
What all share (assay): NCI-60 one-dose screen, 48 h (100 = growth as untreated, 0 = no growth, -100 = all killed)
Common to all, as to details: 10 µM unless noted

The structures appear in SMILES notation. This is part of a sample that, as a whole, favours compounds with a hit. Of some 83,000 tested, about 20% had one in any assay.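 Cells were grown in 96-well plates and exposed to the test compound at a single concentration for 48 hours; results are reported as percent growth, with values below 10 considered active.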 Unmarked numbers belong to inactive results. Calls of active or inactive are those of the source.

`O=C(CSc1nc2sc3c(c2c(=O)n1-c1ccccc1)CCCCC3)N/N=C/c1cccc([N+](=O)[O-])c1`: the growth is 54.4% in the assay with NCI-H23 lung; 94.4% in the assay with NCI-H226 lung; 79% in the assay on NCI-H322M lung; 53% with HOP-62 NSCLC; 19.6% in the assay with NCI-H460 lung; 73.2% in the assay on HOP-92 NSCLC. The growth in the assay on NCI-H522 lung was 53.5%; with A549/ATCC NSCLC, 27.8%; with 786-0 renal it was 80.7%; in the assay on COLO 205 colon, 89.1%; in the assay on DU-145 prostate, 16.5%; in the assay with K-562 leukemia it was 56.3%. In addition, the growth in the assay on MALME-3M melanoma was 74.6%; in the assay with MDA-MB-231 breast it was 51.1%; in the assay on RXF 393 renal, 61.5%; in the assay on SF-268 CNS, 44.3%; in the assay with SF-295 CNS it was 76.3%; in the assay on SF-539 CNS, 0.0053% (active). For the same compound, the figures for the growth in the assay with UACC-257 melanoma and in the assay with M14 melanoma were 66.1% and 71.1%, respectively.

As to `O=C(O)c1ccc(-n2cc(/C=N/Nc3ccccc3)c(-c3ccc(F)cc3F)n2)cc1`, the growth was 71.5% in the assay on NCI-H23 lung; 84.2% in the assay with NCI-H226 lung; 62.1% in the assay on NCI-H322M lung; 40.2% in the assay with HOP-62 NSCLC; 55.3% in the assay with NCI-H460 lung; 83.5% in the assay with HOP-92 NSCLC. For the same compound, the growth in the assay with NCI-H522 lung is 26.6%; with A549/ATCC NSCLC, 60%; with 786-0 renal, 71.5%; with COLO 205 colon it was 108%; in the assay on DU-145 prostate, 49.2%; in the assay on K-562 leukemia, 18.6%. Further, the growth in the assay with MALME-3M melanoma was 70.4%; with MDA-MB-231 breast, 41%; in the assay with RXF 393 renal it was 92.9%; in the assay on SF-268 CNS, 45.8%; in the assay with SF-295 CNS, 77.2%; in the assay with SF-539 CNS, 75.3%. The growth in the assay on UACC-257 melanoma is 114%; with M14 melanoma it was 41.8%.

`CCOC(=O)[C@@H]1CSC(CC)=C(C(=O)O)N1`: the growth in the assay on NCI-H23 lung is 103%; in the assay on NCI-H226 lung it was 98.2%; with NCI-H322M lung, 92.7%; in the assay on HOP-62 NSCLC, 89.2%; in the assay on NCI-H460 lung it was 110%; in the assay with HOP-92 NSCLC it was -35.1% (active). The growth in the assay with NCI-H522 lung was 93.6%; in the assay with A549/ATCC NSCLC it was 90.7%; in the assay with 786-0 renal, 92.2%; with COLO 205 colon it was 100%; in the assay on DU-145 prostate it was 118%; with K-562 leukemia it was 8.66% (active). Also, the growth with MALME-3M melanoma is 104%; with MDA-MB-231 breast, 105%; with RXF 393 renal, 109%; with SF-268 CNS, 116%; with SF-295 CNS, 111%; in the assay on SF-539 CNS it was 93.4%. Further, the values for the growth with UACC-257 melanoma and in the assay on M14 melanoma were 89.1% and 98.6%, respectively.

On to `CN(C)CCNC(=O)c1ccc(-c2nc3ccc4[nH]ncc4c3c3c2C2CCC3C2)cc1` (stereo not given), for which the growth in the assay on NCI-H23 lung is 32.2%; with NCI-H226 lung, 49.3%; with NCI-H322M lung, 58.8%; in the assay with HOP-62 NSCLC, 46.6%; in the assay on NCI-H460 lung it was 11.8%; in the assay with HOP-92 NSCLC, 101%. Besides, the growth is -28.8% (active) in the assay with NCI-H522 lung; 14.2% in the assay on A549/ATCC NSCLC; 28.3% with 786-0 renal; 18.6% in the assay with COLO 205 colon; 20.8% in the assay on DU-145 prostate; 20.7% in the assay with K-562 leukemia. In addition, the growth with MALME-3M melanoma was 28.1%; with MDA-MB-231 breast, 2.4% (active); in the assay on RXF 393 renal, -30.9% (active); with SF-268 CNS, 16.8%; in the assay with SF-295 CNS, 40.9%; in the assay with SF-539 CNS, 18.5%. Besides, the growth in the assay with UACC-257 melanoma was 58.7%; with M14 melanoma, 31.3%.

As for `O=C1NC(=O)C(Cc2ccc(OCc3ccc(-c4ccc(Cl)cc4Cl)cc3)cc2)S1` (stereo not given), the growth with NCI-H23 lung was 46.9%; in the assay with NCI-H226 lung, 74.5%; in the assay on NCI-H322M lung it was 90.8%; in the assay with HOP-62 NSCLC, 66.4%; in the assay on NCI-H460 lung, 58.5%; in the assay with HOP-92 NSCLC, 53.7%. The growth was 26.8% in the assay on NCI-H522 lung; 39.4% with A549/ATCC NSCLC; 63.8% in the assay with 786-0 renal; 90.4% in the assay with COLO 205 colon; 78.9% in the assay with DU-145 prostate; 23.5% in the assay on K-562 leukemia. The growth in the assay on MALME-3M melanoma is 49.9%; in the assay on MDA-MB-231 breast it was 71%; in the assay with RXF 393 renal it was 76.1%; in the assay on SF-268 CNS, 51.8%; in the assay on SF-295 CNS it was 45%; in the assay with SF-539 CNS, 56.2%. In addition, the values for the growth in the assay with UACC-257 melanoma and in the assay on M14 melanoma were 55.7% and 47.5%, respectively.

On to `COc1ccc(C2CC(c3ccc(Nc4nc(Nc5ccccc5)nc(Nc5ccccc5)n4)cc3)=NN2C(C)=O)cc1` (stereo not given), for which the growth in the assay on NCI-H23 lung was 97.4%; in the assay with NCI-H226 lung it was 98.1%; in the assay with NCI-H322M lung, 107%; in the assay on HOP-62 NSCLC, 95.2%; in the assay with NCI-H460 lung it was 116%; in the assay on HOP-92 NSCLC it was 78%. The growth with NCI-H522 lung was 88.7%; with A549/ATCC NSCLC, 88.1%; in the assay on 786-0 renal, 88.5%; with COLO 205 colon, 111%; with DU-145 prostate it was 144%; in the assay with K-562 leukemia, 75.2%. For the same compound, the growth in the assay with MALME-3M melanoma is 110%; with MDA-MB-231 breast it was 95.5%; in the assay with RXF 393 renal, -10.9% (active); with SF-268 CNS, 139%; in the assay on SF-295 CNS it was 99.5%; in the assay with SF-539 CNS it was 121%. For the same compound, the growth in the assay on UACC-257 melanoma was 88.4%; in the assay with M14 melanoma, 107%.

Take `Cc1ccc(NC(=O)Cn2cc(CN3CCN(c4ccnc5cc(Cl)ccc45)CC3)nn2)cc1`: the growth is 90% with NCI-H23 lung; 84.9% in the assay with NCI-H226 lung; 97.7% with NCI-H322M lung; 70.3% with HOP-62 NSCLC; 92.2% in the assay on NCI-H460 lung; 52.6% with HOP-92 NSCLC. In addition, the growth in the assay on NCI-H522 lung is 87.3%; in the assay with A549/ATCC NSCLC, 93.4%; in the assay with 786-0 renal, 96%; in the assay with COLO 205 colon it was 98.8%; in the assay with DU-145 prostate it was 102%; in the assay with K-562 leukemia, 63.8%. For the same compound, the growth in the assay with MALME-3M melanoma was 100%; in the assay on MDA-MB-231 breast it was 77.1%; with RXF 393 renal, 88.5%; in the assay on SF-268 CNS, 80.1%; in the assay with SF-295 CNS it was 86.3%; in the assay with SF-539 CNS, 98.7%. The growth in the assay with UACC-257 melanoma and in the assay with M14 melanoma was 103% each time.
